In PubChem BioAssay (NCI):
About 79,000 compounds went through this panel and 15% of them were active in at least one assay; those are over-represented in the sample as a whole. The source made the active and inactive calls. Rule as the data show it: active = growth inhibition above about 70%; inactive = the rest.

Key:
[1] = NCI Yeast Anticancer Drug Screen. Data for the wt1 strain (AID 149);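 also: 0% = growth of vehicle-treated wt1 cultures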; conditions: S. cerevisiae wt1 strain (SPY 50644) growth inhibition, active compounds read high
Procedure, shortened: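 Vehicle-normalised growth inhibition; strain wt1; compound exposure.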

[2] = NCI Yeast Anticancer Drug Screen. Data for the rad50EPP+ strain (AID 151);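 also: 0% = growth of vehicle-treated control cultures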; conditions: S. cerevisiae rad50 mutant strain, active compounds read high
Procedure, shortened: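 One strain with a rad50 alteration (rad50EPP+) was compound-treated, its growth then compared to that of vehicle controls.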

[3] = NCI Yeast Anticancer Drug Screen. Data for the rad50 strain (AID 155);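 also: 0% = growth of vehicle-only cultures of the same strain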; conditions: S. cerevisiae rad50 strain growth inhibition, active compounds read high
Procedure, shortened: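 A DNA repair-deficient yeast mutant serves as the test organism; compound-induced growth inhibition is calculated against vehicle-treated cells.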

[4] = NCI Yeast Anticancer Drug Screen. Data for the mec2-1 strain (AID 157); conditions: S. cerevisiae mec2-1 strain, active compounds read high
Procedure, shortened: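 Test agents were screened against the mec2-1 yeast strain, with defined DNA repair or cell cycle alteration. Growth was scored as inhibition against vehicle-only controls.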

[5] = NCI Yeast Anticancer Drug Screen. Data for the rad14 strain (AID 159);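 also: 0% = growth of vehicle-treated control cultures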; conditions: S. cerevisiae rad14 strain growth inhibition, active compounds read high
Procedure, shortened: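 Vehicle-treated cultures served as the baseline for growth inhibition of a DNA repair-mutant yeast strain exposed to each compound.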

[6] = NCI Yeast Anticancer Drug Screen. Data for the sgs1 mgt1 strain (AID 161);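 also: 0% = growth of cultures given vehicle only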; conditions: S. cerevisiae sgs1 mgt1 strain, active compounds read high
Procedure, shortened: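 Read-out: growth inhibition vs vehicle controls. Cells: mutant yeast strain deficient in DNA damage repair.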

[7] = NCI Yeast Anticancer Drug Screen. Data for the cln2 rad14 strain (AID 165);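 also: 0% = growth equal to vehicle treated cultures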; conditions: S. cerevisiae cln2 rad14 strain, active compounds read high
Procedure, shortened: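 Growth of compound-exposed yeast (cln2 rad14 genotype) measured and expressed as inhibition relative to vehicle.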

[8] = NCI Yeast Anticancer Drug Screen. Data for the bub3 strain (AID 167); conditions: S. cerevisiae bub3 mutant strain, active compounds read high
Procedure, shortened: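 Inhibition values come from growth of compound-treated mutant yeast normalised to vehicle-treated controls.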

[9] = NCI Yeast Anticancer Drug Screen. Data for the wt2 strain (AID 169);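 also: 0% = growth of vehicle-treated yeast cultures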; conditions: S. cerevisiae wt2 strain growth inhibition, active compounds read high
Procedure, shortened: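 Genetically defined yeast strains from a DNA-repair/cell-cycle panel were used. Compound-exposed yeast growth was measured, and the inhibition was calculated relative to vehicle treatment.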

[10] = NCI Yeast Anticancer Drug Screen. Data for the mlh1 strain (AID 171);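 also: 0% = growth of vehicle-treated control cultures of the same strain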; conditions: S. cerevisiae mlh1 strain growth inhibition, active compounds read high
Procedure, shortened: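 Here the genetically defined yeast mutant is grown with each compound, and the extent to which its growth falls below that of vehicle-exposed cells is reported.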

[11] = NCI Yeast Anticancer Drug Screen. Data for the sgs1 strain (AID 173);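 also: 0% = growth of vehicle-only control cultures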; conditions: S. cerevisiae sgs1 mutant, active compounds read high
Procedure, shortened: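 Relative growth inhibition, referenced to vehicle, was determined in a yeast strain with a defined alteration affecting DNA damage repair or cell cycle control after compound exposure.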

[12] = NCI Yeast Anticancer Drug Screen. Data for the mlh1 rad18 strain (AID 175); conditions: S. cerevisiae mlh1 rad18 strain growth inhibition, active compounds read high
Procedure, shortened: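 In this whole-cell yeast screen, a strain with altered DNA damage repair is challenged with compound, and its growth is measured against matched vehicle-treated controls.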

[13] = NCI Yeast Anticancer Drug Screen. Data for the rad18 strain (AID 177); conditions: S. cerevisiae rad18 mutant growth inhibition, active compounds read high
Procedure, shortened: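 Screen uses a yeast strain with a defined lesion in DNA damage repair; compound effect is read as loss of growth compared to untreated vehicle cultures.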

[14] = at 5.0 µM (retest, dose inferred, filed as 0.5)
[15] = at 50.0 µM (retest, dose inferred, filed as 5.0)

Measured: growth inhibition

O=C(O)[C@H]1[C@@H](C2CCCCC2)O[C@@H](C2CCCCC2)O[C@H]1C(F)(F)F
inactive: [1]; at 1.2 µM -3% | [1]; at 3.7 µM 0% | [1]; at 11.0 µM 0% | [1]; at 33.0 µM 0% | [1]; at 100.0 µM 1% | [2]; at 1.2 µM -4% | [2]; at 3.7 µM -1% | [2]; at 11.0 µM 2% | [2]; at 33.0 µM -2% | [2]; at 100.0 µM -3% | [3]; at 1.2 µM -4% | [3]; at 3.7 µM -5% | [3]; [14] -46% | [3]; at 11.0 µM -19% | [3]; at 33.0 µM -4% | [3]; [15] 61% | [3]; at 100.0 µM -2% | [4]; at 1.2 µM 2% | [4]; at 3.7 µM -2% | [4]; [14] -19% | [4]; at 11.0 µM 1% | [4]; at 33.0 µM -4% | [4]; [15] 16% | [4]; at 100.0 µM 5% | [5]; at 1.2 µM -1% | [5]; at 3.7 µM -1% | [5]; at 11.0 µM 0% | [5]; at 33.0 µM 0% | [5]; at 100.0 µM -1% | [6]; [14] -25% | [6]; [15] 12% | [7]; [14] -11% | [7]; [15] -8% | [8]; at 1.2 µM -4% | [8]; at 3.7 µM 2% | [8]; [14] -20% | [8]; at 11.0 µM 3% | [8]; at 33.0 µM -2% | [8]; [15] 5% | [8]; at 100.0 µM -1% | [9]; at 1.2 µM -2% | [9]; at 3.7 µM -3% | [9]; at 11.0 µM -3% | [9]; at 33.0 µM -4% | [9]; at 100.0 µM -1% | [10]; at 1.2 µM -3% | [10]; at 3.7 µM -1% | [10]; at 11.0 µM -4% | [10]; at 33.0 µM -5% | [10]; at 100.0 µM 3% | [11]; at 1.2 µM -2% | [11]; at 3.7 µM 0% | [11]; at 11.0 µM 1% | [11]; at 33.0 µM 1% | [11]; at 100.0 µM 1% | [12]; [14] -3% | [12]; [15] 18% | [13]; at 1.2 µM -6% | [13]; at 3.7 µM -4% | [13]; at 11.0 µM -8% | [13]; at 33.0 µM -6% | [13]; at 100.0 µM -2%
active: [3]; at 50.0 µM 88.1% | [4]; at 50.0 µM 91.8% | [6]; at 50.0 µM 85.5% | [7]; at 50.0 µM 87.3% | [8]; at 50.0 µM 87.8% | [12]; at 50.0 µM 83.8%
